From the antibiotic and cytotoxicity screens of Wong et al. (2023)
Among all 39,000 compounds or so, about 1,500 (3.8%) were called active. Shown is part of a subset that was picked to be rich in actives.

Test system: HSkMC (human skeletal muscle cells)
Experiment: cytotoxicity call (relative viability < 0.9)
Conditions: 10 µM

SMILES | cytotoxicity call
C[C@H]1CN([C@@H](C)CO)C(=O)c2c(c3ccccc3n2C)-c2ccccc2CO[C@@H]1CN(C)Cc1cccc2c1OCCCO2 | inactive
C[C@@H]1CN([C@H](C)CO)S(=O)(=O)c2ccc(C3=CCCC3)cc2O[C@H]1CN(C)S(=O)(=O)c1cn(C)cn1 | inactive
C[C@@H]1CCCCO[C@H](CN(C)S(=O)(=O)c2ccc(Cl)cc2)[C@@H](C)CN([C@H](C)CO)C(=O)c2cc(NC(=O)Nc3ccc(C(F)(F)F)cc3)ccc2O1 | active
C[C@@H]1CN([C@@H](C)CO)C(=O)c2cc(NC(=O)Cc3ccccc3)ccc2O[C@H]1CN(C)S(=O)(=O)c1cccs1 | inactive
Cc1nc2c(=O)n(C)c(=O)n(C)c2nc1Cl | active
C[C@@H]1CN([C@@H](C)CO)S(=O)(=O)c2ccc(C#CC3(O)CCCC3)cc2O[C@@H]1CN(C)C(=O)Cc1cccnc1 | inactive
C[C@@H]1CN([C@@H](C)CO)C(=O)Cc2cc(NC(=O)Nc3ccc(C(F)(F)F)cc3)ccc2O[C@H]1CN(C)Cc1ccc2c(c1)OCO2 | inactive
C=CC(=O)NS(=O)(=O)c1ccccc1 | inactive
Cc1cc(=O)oc2cc(O[C@H]3O[C@@H](CO)[C@@H](O)[C@@H](O)[C@@H]3O)ccc12 | inactive
C[C@@H]1CN([C@H](C)CO)C(=O)c2cc(NC(=O)CCCN(C)C)ccc2O[C@H]1CN(C)S(=O)(=O)c1ccccc1 | inactive
C=CCOC(=O)[C@H]1[C@@H]2C(=O)O[C@@H](c3ccccc3)[C@@H](c3ccccc3)N2[C@@H](c2ccc(OCCOC(=O)[C@H]3C[C@H]4C(=O)N5CCC[C@H]5C(=O)N4[C@H]3c3cccc(OCCO)c3)cc2)[C@]12C(=O)Nc1ccccc12 | inactive
Cn1cc(CN2CCC(C(=O)N[C@@H](c3ccc(F)cc3)c3ccc4ccccc4n3)CC2)c2ccccc21 | active
C[C@@H]1CCCCO[C@@H](CN(C)CC2CCCCC2)[C@H](C)CN([C@@H](C)CO)C(=O)c2cc(NC(=O)Nc3ccc(C(F)(F)F)cc3)ccc2O1 | active
C[C@@H]1CN([C@@H](C)CO)C(=O)c2cccc(NC(=O)Nc3ccc(C(F)(F)F)cc3)c2O[C@H]1CN(C)C(=O)Nc1ccc(C(F)(F)F)cc1 | inactive
Cc1ccc(S(=O)(=O)Nc2ccc3c(c2)C(=O)N([C@@H](C)CO)C[C@@H](C)[C@H](CN(C)Cc2ccc(Cl)c(Cl)c2)O3)cc1 | inactive
C[C@H](CO)N1C[C@H](C)[C@@H](CN(C)C(=O)Nc2ccc(C(C)(C)C)cc2)OCc2cn(nn2)CCCC1=O | inactive
COc1ccc(S(=O)(=O)Nc2ccc3c(c2)C(=O)N([C@@H](C)CO)C[C@@H](C)[C@H](CN(C)Cc2ccc(Cl)c(Cl)c2)OCCCC[C@@H](C)O3)cc1 | active
COc1ccc(-c2cnc3c(c2)C(=O)N([C@H](C)CO)C[C@H](C)[C@H](CN(C)S(=O)(=O)c2ccc(F)cc2)O3)cc1 | inactive
C[C@@H]1CCCCO[C@H](CN(C)C(=O)Nc2ccc(F)cc2)[C@H](C)CN([C@@H](C)CO)C(=O)c2cc(NC(=O)CCCN(C)C)ccc2O1 | inactive

SMILES | cytotoxicity call
C[C@@H]1CN([C@H](C)CO)C(=O)c2cccc(NC(=O)Nc3ccc(F)cc3)c2O[C@H]1CN(C)Cc1ccc(Cl)c(Cl)c1 | active
O=C(C1=C[C@H](c2ccsc2)C[C@H](OCCCCO)O1)N1CCN(Cc2ccc3c(c2)OCO3)CC1 | inactive
C[C@@H]1CCCCO[C@H](CN(C)CC2CCCCC2)[C@H](C)CN([C@H](C)CO)C(=O)c2cc(NC(=O)Nc3ccc(C(F)(F)F)cc3)ccc2O1 | active
C[C@@H]1CCCCO[C@H](CN(C)C(=O)Nc2ccc3c(c2)OCO3)[C@H](C)CN([C@H](C)CO)C(=O)c2cc(NS(=O)(=O)c3ccccc3)ccc2O1 | inactive
Cc1cc(Nc2ncc(Cl)c(Nc3ccccc3S(=O)(=O)C(C)C)n2)c(OC(C)C)cc1C1CCNCC1 | active
C[C@H]1CN([C@@H](C)CO)C(=O)c2cc(NC(=O)Nc3ccc(C(F)(F)F)cc3)ccc2O[C@@H]1CN(C)C(=O)NC1CCCCC1 | inactive
CN1CCC(=C2c3ccccc3Sc3ccccc32)CC1.O=C(O)C=CC(=O)O | inactive
C[C@@H]1CN([C@@H](C)CO)C(=O)c2cc(NC(=O)Nc3ccc(C(F)(F)F)cc3)ccc2O[C@@H]1CN(C)CC1CCCCC1 | active
C[C@H]1CN([C@@H](C)CO)C(=O)c2cc(NC(=O)CCCCCC(=O)Nc3ccccc3N)ccc2O[C@H]1CN(C)Cc1ccc(-c2ccccc2)cc1 | inactive
c1ccc([C@@H]2Oc3ccccc3[C@@H]3Oc4ccccc4C[C@@H]23)cc1 | inactive
COc1ccc(S(=O)(=O)Nc2ccc3c(c2)CC(=O)N([C@H](C)CO)C[C@H](C)[C@H](CN(C)Cc2ccc(Oc4ccccc4)cc2)O3)cc1 | inactive
C[C@H]1CCCCO[C@@H](CN(C)CC2CCCCC2)[C@@H](C)CN([C@@H](C)CO)C(=O)c2cc(NC(=O)Nc3ccc4c(c3)OCO4)ccc2O1 | active
C[C@H](CO)N1C[C@H](C)[C@@H](CN(C)CC2CC2)Oc2ccc(NS(=O)(=O)c3ccccc3)cc2C1=O | inactive
C[C@H]1CN([C@@H](C)CO)C(=O)Cc2cc(NC(=O)Cn3cnnn3)ccc2O[C@@H]1CN(C)S(=O)(=O)c1ccc(Cl)cc1 | inactive
C[C@@H]1CN([C@@H](C)CO)C(=O)c2cc(NC(=O)c3ccncc3)ccc2O[C@@H](C)CCCCO[C@H]1CN(C)C(=O)Nc1ccccc1 | inactive
C[C@H](CO)N1C[C@H](C)[C@H](CN(C)Cc2ccc(-c3ccccc3)cc2)Oc2ccc(NC(=O)Nc3ccc(F)cc3)cc2CC1=O | active
Cc1cc(C(=O)Nc2cccc3c2O[C@@H](CN(C)Cc2ccc(C(=O)O)cc2)[C@@H](C)CN([C@@H](C)CO)C3=O)n(C)n1 | inactive
C[C@H]1CCCCO[C@@H](CN(C)S(=O)(=O)c2cn(C)cn2)[C@@H](C)CN([C@@H](C)CO)C(=O)c2cc(NC(=O)Nc3ccc(C(F)(F)F)cc3)ccc2O1 | active
